Pf growth 48h: Primary qHTS for delayed death inhibitors of the malarial parasite plastid, 48 hour incubation; hit rate 5.9% among 310,000; P. falciparum luciferase growth in erythrocytes, 48 h; Potency, µM (highest dose often 28.7 µM), for inactives: at the highest dose activity change, negative = inhibition, usual class: inhibitors; further: potency means the concentration at half of the fitted maximal effect; on the % scale 0 is the no-effect control and ±100 the full control effect
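Compounds are pin-transferred into medium, infected erythrocytes (2% hematocrit, 0.1% parasitemia final) are added, and plates sit one parasite generation at 37 C in 5% CO2. Detection reagent is then added and luminescence measured.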
Pf growth 96h: Primary qHTS for delayed death inhibitors of the malarial parasite plastid, 96 hour incubation; Potency, µM (titrated, usually from 28.7 µM), for inactives: top-dose activity change, negative = inhibition, usual class: inhibitors; P. falciparum luciferase reporter growth, 96 h; hit rate 6.9% among 320,000; further: potency means the concentration at half of the fitted maximal effect; on the % scale 0 is the no-effect control and ±100 the full control effect
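Luminescence readout: decreased luciferase signal marks inhibited growth of reporter-expressing P. falciparum in infected red cells (2% hematocrit, 0.05% parasitemia final), exposed to compound two generations (96 h, 37 C, 5% CO2).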
Shiga inhibitor: A qHTS for Small Molecule Inhibitors of Shiga Toxin. Vero cells, Shiga toxin protein synthesis inhibition reporter. inhibition, % at 38.7 µM. hit rate 9.2% among 290,000. AID 2315, 2010; in the data active means inhibition mostly above about 28%, no sharp cut-off; inactive means mostly below about 43%; further: 0% is about no effect
LmPK inh: qHTS Assay for Inhibitors of Leishmania Mexicana Pyruvate Kinase (LmPK). Q27686. purified LmPK, Kinase-Glo ATP luminescence, 1 h. Potency, µM (top dose mostly 57.5 µM), for inactives: at the highest dose activity change, negative = inhibition, usual class: inhibitors. hit rate 0.37% among 290,000. AID 1721, 2009; further: potency means the concentration at half of the fitted maximal effect; on the % scale 0 is the no-effect control and ±100 the full control effect
Target sequence (Q27686 whole entry, looked up): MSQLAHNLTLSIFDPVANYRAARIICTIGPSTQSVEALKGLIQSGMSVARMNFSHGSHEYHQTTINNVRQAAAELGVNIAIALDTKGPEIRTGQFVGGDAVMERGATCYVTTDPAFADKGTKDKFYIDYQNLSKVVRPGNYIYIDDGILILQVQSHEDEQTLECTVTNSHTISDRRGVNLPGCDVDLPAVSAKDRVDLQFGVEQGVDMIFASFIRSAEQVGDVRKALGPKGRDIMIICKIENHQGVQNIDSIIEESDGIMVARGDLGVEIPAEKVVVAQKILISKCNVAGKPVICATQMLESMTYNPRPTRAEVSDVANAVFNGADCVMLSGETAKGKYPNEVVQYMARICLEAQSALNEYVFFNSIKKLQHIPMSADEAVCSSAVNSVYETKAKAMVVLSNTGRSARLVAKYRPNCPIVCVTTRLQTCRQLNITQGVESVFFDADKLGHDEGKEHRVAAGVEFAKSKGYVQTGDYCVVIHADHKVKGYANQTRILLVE
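Purified LmPK (0.1 nM) with 0.5 mM PEP and 0.1 mM ADP in imidazole buffer pH 7.2 with MgCl2/KCl, 1 h at room temperature. ATP formed was read by luciferase luminescence and normalized to no-enzyme and uninhibited controls.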
CHX counter: Cycloheximide Counterscreen for Small Molecule Inhibitors of Shiga Toxin. cell reporter, cycloheximide protein synthesis inhibition counterscreen. max response, %. hit rate 12% among 300,000; in the data active means max response mostly above about 13%, no sharp cut-off; inactive means mostly below about 14%; further: read at 38.3 µM for the half of the compounds with a filed dose; 0% is about no effect
* hit, by the source's call; ? = inconclusive; · = not tested or not shown; + = active, no number; [ ] = dose if it differs, or a comment. In the library only some 22% were active in any assay of this set; here they are far more common. Unless noted, the call rests on the fitted dose curve; in most records, active means well fitted inhibition curve with a large enough effect; inconclusive means small, poorly fitted or top-dose-only effect, or another doubt; inactive means no such curve, though single readings can be large or run the other way.

SMILES | Pf growth 48h | Pf growth 96h | Shiga inhibitor | LmPK inh | CHX counter
Cn1c(SCC(=O)NC2CCCCC2)nnc1-c1cccc(N)c1 | -19% | 4.1µM* | 8 | 6% | 4
Cc1nc2ccc(NC(=O)c3ccc(Cl)nc3)cc2s1 | -16% | ? | 24 | -1% | 18*
NC(=O)Cc1ccc(Nc2nnc(-c3ccccc3)c3ccccc23)cc1 | 4% | -22% | 12 | 1% | 10*
Cc1ccc(C(=O)C(C)OC(=O)CNS(=O)(=O)c2ccc(C)cc2)cc1 (stereo not given) | 3% | 38% | · | · | ·
COc1ccc(C)cc1NC(=O)CN(C)S(=O)(=O)c1ccc2c(c1)CC(C)N2C(C)=O (stereo not given) | -22% | 7.4µM* | 1 | 8% | 19
CC(=O)Nc1cccc(Oc2cnc3ccccc3n2)c1 | 77% | 83% | 46* | -1% | 17*
CC(=O)N(CCc1cccc(C)c1)Cc1cc2ccc(C)cc2[nH]c1=O | -26% | 0.074µM* | -15 | -2% | -1
CC1(C)CN(c2ccccc2)N(Cc2ccc(F)cc2)C1=O | ? | -3% | -10 | 4% | 0
Cc1c(C(=O)OCC(=O)NCC2CCCO2)cccc1[N+](=O)[O-] (stereo not given) | 0% | 16% | -7 | -1% | 0
CCOC(=O)c1nnn(-c2ccc([N+](=O)[O-])cc2[N+](=O)[O-])c1C | 12µM* | 2% | -13 | -3% | 9
O=C1c2ccccc2C(=O)N1c1ncn[nH]1 | 0% | 8% | -7 | -2% | -3
O=C(CCNS(=O)(=O)c1ccc2ccccc2c1)NCCOc1ccccc1 | 24% | -8% | · | · | ·
Cc1ccccc1C(=O)NNC(=O)CCC(=O)Nc1cccc(Cl)c1C | 36% | -20% | -8 | 8% | 15
NS(=O)(=O)c1cc([C@@]2(O)NC(=O)c3ccccc32)ccc1Cl | -11%[12.8 µM] | -9%[12.8 µM] | · | · | ·
C/C(=N\NC(=O)c1nn(C)c(C)c1Br)c1ccc(NC(=O)c2ccoc2C)cc1 | 49% | -3% | 93* | -8% | 91*
COc1ccc(C(=O)N(C)Cc2ccc(C)o2)cc1OC1CCN(C(C)=O)CC1 | 1% | 0% | -8 | 1% | -2
CCc1cc(SC#N)cc(C)c1N | 8.3µM* | 3.3µM* | -14 | 1% | -4
Cc1nc2c(sc3nc4c(cc32)COC(C)(C)C4)c(=O)n1CC(=O)NCc1ccco1 | 125% | ? | 39* | -5% | 24*
COc1ccc(CNC(=O)CCCC2=NS(=O)(=O)c3ccccc3N2)cc1 | 13% | 10µM* | -2 | 2% | -1
O=C(NC12CC3CC(CC(C3)C1)C2)c1c(Cl)cccc1Cl | 0% | 0% | 5 | -4% | -1
COc1ccc(-c2noc(-c3ccccc3C(=O)NCc3ccco3)n2)cc1 | 50% | 1%[5.75 µM] | 17 | -2% | 15*
Cc1cc(Cl)ccc1OCCCC(=O)NN | ? | 9% | -17 | 3% | 8
CCOc1cc(Br)cc(/C=N/NC(=O)c2cccnc2)c1O | ? | 60% | -1 | -4% | -2
c1cncc(CSc2nnc(-c3cccnc3)n2Cc2ccco2)c1 | 17% | 32% | -7 | 0% | -7
c1ccc(SCc2nc(-c3ccncc3)n[nH]2)nc1 | 85% | 32% | 46* | 8% | 16
SMILES | Pf growth 48h | Pf growth 96h | Shiga inhibitor | LmPK inh | CHX counter
COCc1c(C(=O)N/N=C(/C)c2ccc(OCc3ccccc3)cc2)nnn1-c1nonc1N | 45% | 47% | 97* | 4% | 23*
CN(C)CC(NC(=O)c1cccc(S(=O)(=O)Nc2ccc3c(c2)OCO3)c1)c1ccccc1 (stereo not given) | ? | 4.1µM* | · | · | ·
O=C(N/N=C/c1cccnc1)c1ccccc1Cl | 15% | -20% | 61* | -6% | 17*
CC(=O)Nc1ccc(Nc2ccc(S(=O)(=O)C(F)(F)F)cc2[N+](=O)[O-])cc1 | 15µM* | ? | 0 | 2% | 12
O=C(O)c1ccc(C2Nc3ccccc3C(=O)N2Cc2ccccc2)cc1 (stereo not given) | ? | ? | -5 | -6% | 4
O=C(O)CNc1ccc(S(=O)(=O)C(F)(F)F)cc1[N+](=O)[O-] | 21% | -10% | 23 | 8% | -1
CN(c1ccccc1)c1nc(N)c([N+](=O)[O-])c(N2CCCC2)n1 | 36% | 69% | 81* | -1% | 37*
CC1CC(C)(C)Nc2ccc(N=O)cc21 (stereo not given) | ? | -1% | 79* | -5% | 51*
CN(/N=C/c1ccc(O)cc1O)c1nc(-c2ccccc2)cc(-c2ccccc2)n1 | 9.3µM* | 5.2µM* | -7 | 0% | -2
O=C(Nc1cccc(C(F)(F)F)c1)Nc1ccon1 | 10% | 3% | 14 | -6% | -3
CCCCc1cc(=O)oc2cc(C)cc(OCC(=O)NCc3ccncc3)c12 | ? | 2.3µM* | -17 | 0% | -4
O=C(Nc1ccccc1)c1ccc(F)c(S(=O)(=O)N2CCOCC2)c1 | ? | ? | 25 | -2% | 14
O=C(O)c1ccccc1NS(=O)(=O)c1ccc2c3c(cccc13)C(=O)N2 | 13% | 1% | -7 | 2% | -2
COc1cccc(OCc2nc3ccccc3c(=O)n2N)c1 | 68% | 1% | 84* | -16% | 27*
CC(C)(C)NC(=O)CCN(/N=C/c1ccccc1O)C1=NS(=O)(=O)c2ccccc21 | ? | 23% | -10 | 11% | -2
CC(C(=O)NCc1ccc(F)cc1)c1ccc([N+](=O)[O-])cc1 (stereo not given) | ? | 9% | 8 | 2% | 0
Cc1ccc(C)c(OCCC(=O)NNC(=O)c2cc(C)oc2C)c1 | ? | -19% | · | · | ·
c1ccc(Nc2ncnc3c2oc2ccccc23)cc1 | 99% | -2% | 121* | 7% | 66*
CCC(=O)Nc1cccc(C(=O)/C=C/c2ccccc2)c1 | 44% | ? | 38 | -1% | 25*
CCOc1ccc(NC(=O)Nc2ccon2)cc1 | 115% | 19% | 58* | 1% | 39*
COc1ccccc1CCNC(=O)C(=O)NCC1OCCN1S(=O)(=O)c1ccc2c(c1)OCCO2 (stereo not given) | ? | ? | -7 | -8% | 14
Cc1ccc(/C(=N\O)c2oc3c(C)c4oc(=O)cc(C)c4cc3c2C)cc1 | ? | 9.3µM* | 21 | 7% | -3
CC(=O)NCC(=O)N(C)C(C(=O)Nc1ccc2c(c1)OCCO2)c1ccc(C)cc1 (stereo not given) | -3% | 5% | 4 | -6% | 15
O=C(Nc1ccnn1C1CCN(C2CCC2)CC1)c1ccccc1 | -3% | 12µM* | -6 | 7% | 0
CC1CCCC(NC(=O)COC(=O)c2sc3ccccc3c2Cl)C1C (stereo not given) | -2% | 38% | 1 | 3% | -2
CC(C)=NOC(=O)c1c(C)noc1-c1snnc1C | 1.7µM* | 1.9µM* | -12 | -1% | -2
CC(C)c1ccc(C2CC(=O)c3cnc(NC(=O)c4ccco4)nc3C2)cc1 (stereo not given) | 18% | 0% | 5 | 13% | -1
COc1ccc(C(=O)N/C(N)=N/c2nc3ccccc3o2)cc1 | 42% | ? | 7 | -1% | 7
O=C(Cc1cccs1)Nc1ccccc1 | -20% | ? | 30 | 0% | 4
COc1ccccc1N=C(C)C1=C(O)CSC1=O | 7% | · | 33 | -2% | 8
